# “And” between values parts separate entries of the source, which are not always exact repeats. Equal values may be shown once. Inconclusive results are not listed. Where a call stands in place of a potency, no number is given. Where a structure was tested more than once in an assay, its records may differ in their call. The source made the active and inactive calls. Calls follow the shape of the full dose curve.
# Experiment: qHTS assay for small molecule disruptors of the mitochondrial membrane potential - cell viability (AID 720634); also: nearly all actives have a fitted effect of over 20% in size;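 as to activity change, negative = cytotoxicity: human HepG2 liver cancer cells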
# Conditions: HepG2 viability, ATP luminescence (CellTiter-Glo), 1 h; series mostly up to 83.2 µM; activity change, negative = cytotoxicity: at the top concentration
# Text: U.S. Tox21 Program National Center for Advancing Translational Sciences [NCATS] NIH Chemical Genomics Center [NCGC] U.S. Environmental Protection Agency [EPA] National Institutes of Environmental Health Sciences [NIEHS] National Toxicology Program [NTP] U.S. Food and Drug Administration [FDA] Tox21 Assay Overview: Mitochondrial membrane potential (MMP), one of the parameters for mitochondrial function, is generated by mitochondrial electron transport chain that creates an electrochemical gradient by a series of redox reactions. This gradient drives the synthesis of ATP, a crucial molecule for various cellular processes. Measuring MMP in living cells is commonly used to assess the effect of chemicals on mitochondrial function; decreases in MMP can be detected using lipophilic cationic fluorescent dyes. […] The dye accumulates in the mitochondria of healthy cells as aggregates, with red fluorescence. The mitochondrial potential decreases and the dye could not accumulate in the mitochondria and remains in the cytoplasm in monomers, with green fluorescence. In addition to the mitochondrial potential assay, these cells were also used to test the cytotoxicity by determining the cell viability in the culture based on the quantitation of ATP present. The cytotoxicity was measured in the same assay well of MMP assay.
# Tox21 Assay Protocol Summary: 2,000 HepG2 cells in 5 uL/well were dispensed into black, clear-bottom 1536-well plates using a Multidrop Combi (Thermo Scientific) dispenser. The assay plates were incubated for an overnight at 37 C to allow cells to attach to the wells, followed by the transfer of 23 nL compound or DMSO vehicle by a pin tool (Kalypsys). The plates were incubated for 1 hr at 37 C and 5% CO2, followed by the addition of 5 uL of 2X m-MPI dye into each well using Flying Reagent Dispenser (Aurora Discovery) and then CellTiter-Glo reagent was added at 4 uL/well and incubated 30 min at room temperature. Then luminescence intensity was quantified on a ViewLux CCD-based plate reader.
# Potency is read from the fitted curve at half-maximal effect.
SMILES,Potency,"activity change, negative = cytotoxicity"
Clc1ccccn1,inactive,–
CNC(=S)N(C)C,inactive,–
COc1ccc(N)c(C)c1,inactive,–
NCCN1CCNCC1,inactive,–
COc1ccc(C)cc1N,inactive,–
Cc1ccc(C(C)C)c(O)c1,inactive and 61.1 µM (active),–
CC(=O)OCc1ccco1,inactive,–
CC(C)(C#N)c1cc(Cn2cncn2)cc(C(C)(C)C#N)c1,inactive,–
CCCCCCCCCCCC(=O)OC,inactive,–
CCNC(=S)NCC,inactive,–
O=[N+]([O-])c1ccc2nc[nH]c2c1,inactive,–
CSc1ccc(Cl)cc1,inactive,–
Nc1nc(N)nc(-c2ccccc2)n1,inactive,–
OC1C(O)C(O)C(O)C(O)C1O (stereo not given),inactive,–
CCCCCCCCCCCCCCCC(=O)OC(C)C,inactive,–
CC1(C)NC(=O)NC1=O,inactive,–
CC(=O)OCc1ccccc1,inactive,–
C=CC[N+](C)(C)CC=C,inactive,–
O=C(O)Cn1c(=O)n(Cc2ccc(Br)cc2F)c(=O)c2ccc(Cl)cc21,–,-17.3% (inactive)
O=C(OCC1CCC2OC2C1)C1CCC2OC2C1 (stereo not given),inactive,–

SMILES,Potency,"activity change, negative = cytotoxicity"
O=S(=O)(O)c1ccccc1,inactive,–
CC(C)(C)c1cc(Cc2cc(C(C)(C)C)c(O)c(C(C)(C)C)c2)cc(C(C)(C)C)c1O,inactive,–
CC(=O)Oc1ccc(C)cc1,inactive,–
CN/C(=C\[N+](=O)[O-])NCCSCc1csc(CN(C)C)n1,inactive,–
CCCCCCCC=O,inactive,–
Brc1ccc(Br)c(Br)c1,inactive,–
CCNc1cccc(C)c1,inactive,–
O=C1C(c2[nH]c3ccccc3c2O)=Nc2ccccc21,inactive,–
C=C(C)[C@H]1CC=C(C)C(=O)C1,inactive,–
COc1ccc(CCC(C)=O)cc1,–,12.2% (inactive)
CC(CCO)CC(C)(C)C (stereo not given),inactive,–
CCc1ccccc1CC,inactive,–
CCNc1ccccc1,inactive,–
CN(C)c1ccc(Cc2ccc(N(C)C)cc2)cc1,inactive,–
CNC(=O)Oc1ccc2c(c1)[C@]1(C)CCN(C)[C@@H]1N2C,inactive,–
CC1(C)CC(N)CC(C)(CN)C1 (stereo not given),inactive,–
CN1C(=O)CC[C@H]1c1cccnc1,inactive,–
OCc1cccc(Oc2ccccc2)c1,inactive,–
c1ccc(Oc2ccccc2)cc1,inactive,–
NC(=S)NNC(N)=S,inactive,–

# — PubChem BioAssay (Tox21)
